# In the library only some 6.2% were active in any assay of this set; here they are far more common.
# NTR1 ag: agonists of human NTR1, primary screen, imaging, U2OS cells, beta-arrestin-GFP, high content; activation, % at 20 µM; hit rate 0.17% among 330,000; NTR1-U2OS beta-arrestin-GFP spot imaging, agonist mode; AID 493036, 2011; Neurotensin receptor type 1 (Homo sapiens), P30989;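 active means activation at or above 40% of the spot to cytoplasm intensity ratio, with at least 20 cells analyzed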;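 further: 0% = DMSO without peptide and 100% = 100 nM NTR1 peptide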
# NR3A LBD binder: binders of NR3A ligand-binding domain, primary screen, biophysical, differential scanning fluorimetry, uHTS. Glutamate receptor ionotropic, NMDA 3A (GRIN3A) ligand-binding domain. NR3A LBD differential scanning fluorimetry, Tm shift; 0% = protein alone, 100% = glycine-bound protein. Tm shift relative to glycine control, % at 25 µM. hit rate 2.5% among 340,000;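 active means melting temperature shift of at least 10% of the positive control shift, at one fixed dose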
# AI-2 QS modul: Vibrio harveyi AI-2 quorum sensing modulators, primary screen, JMH597 strain, luminescence/OD600 ratio; activity change, % at 7.5 µM; hit rate 0.4% among 300,000; AID 2094, 2009; Vibrio harveyi JMH597 AI-2 luminescence/OD600 ratio, 9 h; hits give low values; strain lacks LuxN and CqsS sensors; 0 = neutral-control median; in the data active means activity change below about -75%, passing the limit was not always enough;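 further: luminescence divided by OD600 gain over 9 h not by final OD600 alone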
# H9c2 protect: cardioprotection against H2O2-induced cell death, primary screen, uHTS, H9c2 cells, ATPLite luminescence; H9c2 cardiomyocytes, H2O2 injury protection, 2 h; protection from H2O2 cell death, % at 20 µM; hit rate 0.63% among 360,000; AID 588492, 2011;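 active means compounds giving at least 50% protection of heart cells from peroxide-induced death in the single-dose screen, raw or plate-pattern-corrected value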;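 further: 0% = DMSO wells with peroxide and 100% = DMSO wells without peroxide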
# AHR activator: AHR activators, primary screen, cell-based, luminescence, luciferase reporter, human. activation, % at 5 µM. Aryl hydrocarbon receptor (Homo sapiens), P35869. hit rate 2.5% among 320,000. AID 2796, 2010. AHR-responsive luciferase reporter cells; in the data active means activation above about 47%;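 further: 0% = vehicle wells and 100% = reference agonist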
# Target sequence (P35869 whole entry, looked up): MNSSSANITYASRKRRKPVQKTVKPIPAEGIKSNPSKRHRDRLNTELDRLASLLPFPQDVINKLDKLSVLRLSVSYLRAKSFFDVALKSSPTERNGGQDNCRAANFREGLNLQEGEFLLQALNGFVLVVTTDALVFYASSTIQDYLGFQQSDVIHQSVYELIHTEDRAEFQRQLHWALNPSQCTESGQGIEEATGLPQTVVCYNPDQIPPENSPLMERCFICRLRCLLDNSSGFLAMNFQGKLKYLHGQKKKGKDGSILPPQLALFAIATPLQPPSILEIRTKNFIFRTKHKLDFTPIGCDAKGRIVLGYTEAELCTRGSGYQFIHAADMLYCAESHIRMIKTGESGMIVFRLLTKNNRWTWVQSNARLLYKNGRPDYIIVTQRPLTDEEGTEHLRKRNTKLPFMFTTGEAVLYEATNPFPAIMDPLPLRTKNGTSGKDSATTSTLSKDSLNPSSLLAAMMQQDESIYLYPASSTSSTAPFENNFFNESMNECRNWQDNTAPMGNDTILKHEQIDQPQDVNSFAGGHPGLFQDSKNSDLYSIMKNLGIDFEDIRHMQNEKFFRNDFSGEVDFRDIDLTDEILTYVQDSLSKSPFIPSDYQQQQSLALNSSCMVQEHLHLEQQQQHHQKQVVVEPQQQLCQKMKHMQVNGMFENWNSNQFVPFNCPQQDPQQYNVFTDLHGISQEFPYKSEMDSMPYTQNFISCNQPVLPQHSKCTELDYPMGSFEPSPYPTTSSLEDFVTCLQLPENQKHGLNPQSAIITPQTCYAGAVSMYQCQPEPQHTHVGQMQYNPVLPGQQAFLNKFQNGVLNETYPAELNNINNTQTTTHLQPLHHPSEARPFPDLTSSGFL
# Mot1-301 SUMO: yeast Mot1-301 growth rescue at high temperature, primary screen, SUMOylation pathway inhibitor project, S. cerevisiae, ATP luminescence, 38.5C; S. cerevisiae Mot1-301 growth rescue; percent above DMSO median, 100 means doubled; growth rescue, % at 18.8 µM; hit rate 1% among 320,000; AID 2716, 2010;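 active means every valid replicate shows activation above 250% relative to neutral control wells; inactive means the rest, any valid replicate at or below 250%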;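 further: OY570 slx delta 5 strain wells were the positive control but not used for scaling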
# The depositor's hits bear a star; · = no result given.
SMILES,NTR1 ag,NR3A LBD binder,AI-2 QS modul,H9c2 protect,AHR activator,Mot1-301 SUMO
O=C(Nc1ccc(S(=O)(=O)N2CCCC2)cc1)C1CCN(S(=O)(=O)c2ccc(F)cc2)CC1,1,-2,12,-2,-1,0
COc1cc(/C=N/NC(=O)c2cc3ccccc3[nH]2)ccc1O,-1,34*,4,13,53*,-20
O=C(Nc1cccnc1)Nc1cccc([N+](=O)[O-])c1,-1,7,11,-2,77*,7
O=C1c2ccccc2C(=O)c2c(Nc3ccc(CCO)cc3)ccc(O)c21,11,-10,-7,0,69*,-13
O=S(=O)(c1cccc(F)c1)N1CCN(Cc2cc3c(cc2Br)OCCO3)CC1,2,1,·,-8,1,1
O=C(NC(=S)Nc1ccccc1N1CCCC1)c1ccc(F)cc1,3,-6,24,3,71*,0
O=C(Nc1ccc(Cl)c(Cl)c1)Nc1cc(S(=O)(=O)N2CCOCC2)ccc1N1CCCC1,-1,11*,20,-16,2,-10
O=C(Nc1ccc(NC(=O)c2cccs2)cc1Cl)c1ccco1,0,4,5,6,-7,522
O=C(COC(=O)COc1ccc(Cl)cc1)NC1CCCC1,0,0,·,7,-1,21
CCC(=O)Nc1ccc(C(=O)N/N=C/c2cc(Br)c(OC)cc2OC)cc1,1,24*,9,3,6,20
CCN(CC)S(=O)(=O)c1ccc(NC(=O)COC(=O)c2cc(S(=O)(=O)Nc3ccc(OC)cc3)ccc2O)cc1,0,21*,21,-17,-2,-18
Cc1ccc(/C=N/NC(=O)c2cccs2)o1,-2,-2,-2,1,78*,-1
COc1ccc(Br)cc1CNC(=O)c1ccc2c(c1)N(C)CCS2,-2,-5,-1,-2,49*,30
Cc1ccc(C)c(C(=O)Nc2nc3ccccc3[nH]2)c1,2,0,22,-1,48*,21
O=C(Cc1ccccc1)N/N=C/c1cc(Br)cs1,1,0,14,-7,2,5
CC1(C)NC(=O)N(CCC(=O)Nc2cc(C(F)(F)F)ccc2Cl)C1=O,-1,1,·,-3,5,4
O=C(N/N=C/c1cccnc1)c1ccccc1Cl,0,0,13,-12,6,12
CN1CC(C(=O)O)Cc2c1ccc1ccccc21 (stereo unspecified),0,2,-7,-10,54*,-15
S=C(NCc1ccccc1)Nc1cccc(Cl)c1,2,-8,-78*,-12,2,-7
Clc1ccccc1-c1nn2c(-c3ccccn3)nnc2s1,0,1,5,12,-9,-20
Cc1ccc(-c2nnc(Nc3ccc4c(c3)OCO4)c3ccccc23)cc1S(N)(=O)=O,5,-12,8,1,36,·
CCC(C)c1ccc(NC(=O)c2c([N+](=O)[O-])cnn2CC)cc1 (stereo unspecified),3,-2,15,-11,·,9
Cc1csc(NC(=O)CCCC(=O)c2ccccc2)n1,-2,-4,0,5,0,5
Cc1ccccc1NC(=O)C(=O)N/N=C/c1cccc(Br)c1,2,34*,13,-2,-1,41
Cc1ccc(NP(=O)(c2ccc(N(C)C)cc2NC(=O)c2cccs2)N2CCOCC2)cc1Cl (stereo unspecified),0,-5,5,-2,50*,-6
SMILES,NTR1 ag,NR3A LBD binder,AI-2 QS modul,H9c2 protect,AHR activator,Mot1-301 SUMO
CCCCN=C1NC(=O)C(CC(=O)Nc2ccc(Cl)cc2)S1 (stereo unspecified),-2,0,7,-1,2,306*
Cc1ccccc1C(=O)/C(C#N)=N/Nc1c(C)n(C)n(-c2ccccc2)c1=O,·,-4,57,64*,1,-16
CC(C)c1ccc(NC(=O)c2ccccc2NC(=O)C2CCCCC2C(=O)O)cc1 (stereo unspecified),-1,0,-4,-6,·,76
NS(=O)(=O)c1ccc(NC(=O)Cn2nc(C(=O)O)c3ccccc3c2=O)cc1,-1,-2,9,15,1,78
COc1ccc(-c2nn(-c3ccccc3)cc2C(=O)NC2CCCCC2C)cc1 (stereo unspecified),8,2,53,6,3,-1
COc1cc(C(=O)NCC(=O)NCC2COc3ccccc3O2)cc(OC)c1OC (stereo unspecified),1,1,37,3,2,-15
CCCS(=O)(=O)NC(=O)C1(C)CCN(C(=O)COc2ccccc2)C1 (stereo unspecified),·,·,·,-3,·,·
Nc1cc(Cl)nc(N/N=C/c2ccc([N+](=O)[O-])cc2)n1,0,21*,21,30,5,-4
CCCc1cc(=O)oc2cc(OCC(=O)NCc3ccccn3)ccc12,-1,1,3,-4,47,-4
O=C(COC(=O)c1ccc(S(=O)(=O)N2CCOCC2)cc1)NCc1ccco1,·,·,·,4,·,·
COc1ccc(NC(=O)C(C)Sc2ccccc2)cc1 (stereo unspecified),0,3,14,3,5,3
COc1ccc([N+](=O)[O-])cc1NC1C2CC3CC(C2)CC1C3 (stereo unspecified),0,0,32,0,0,15
Cc1ccc(NC(=O)Cn2nnc(C(=O)NCc3ccccc3)c2N)cc1C,-2,26*,12,-7,-1,12
COc1ccccc1NC(=O)c1cccnc1,0,2,1,5,68*,-22
CCNC(=O)CC1SC(=Nc2ccc(C)c([N+](=O)[O-])c2)N(C)C1=O (stereo unspecified),-1,-1,-5,0,0,-4
O=C(N[C@@H](Cc1ccccc1)C(=O)NCc1ccc(F)cc1)C1CCNCC1,0,2,18,1,3,-4

# High-throughput results: PubChem, several laboratories
